In PubChem BioAssay (Tox21) one finds outcome and fluorescence, % of triamterene data, which are given here for 40 compounds.

Unmarked numbers belong to inactive results. Activity calls are given as the source filed them. The call rests on the fitted dose curve; in most records, active means well fitted curve in the direction sought with a large enough effect in the repeat runs; inconclusive means weak or mixed curves; inactive means flat fitted curve, though single readings scatter.
On the % scale 0 is the no-effect control and ±100 the full control effect.

This experiment in a line: qHTS assay to test for compound auto fluorescence at 460 nm (blue) in HEK293 cells (AID 720678). As to conditions: blue autofluorescence 405/460 nm; series mostly up to 91.3 µM. An excerpt:
National Center for Advancing Translational Sciences [NCATS]
NIH Chemical Genomics Center [NCGC]
U.S. Environmental Protection Agency [EPA]
National Institutes of Environmental Health Sciences [NIEHS]
National Toxicology Program [NTP]
U.S. Food and Drug Administration [FDA]
Compound auto fluorescence often interferes with screening of the compound library against various biological targets and signaling pathways. Some of these compounds may have fluorophoric properties. Such properties may interfere with the assay outputs resulting in false positives and/or negatives. To decrease such complications and ensure the compound activities are relevant in terms of biological response, the Tox21 10K compound library was screened for auto fluorescence.
From the fluorophores used as reporter signals in our screening assays, the auto fluorescence equivalencies of compounds against three fluorophores have been evaluated: Triamterene, Fluorescein and Rose Bengal sodium for blue, green and red fluorescence, respectively. The fluorescence intensities were measured using Excitation/Emission wavelengths at 405/460nm, 485/535nm and 540/590nm for blue, green and red labels, respectively. This assay includes the blue fluorescence data.
Tox21 Assay Protocol Summary:
2,000 HEK293 cells in 5 uL of culture medium containing 10% dialyzed FBS per well were dispensed into black wall/clear bottom 1536-well plates using a Multidrop Combi Dispenser (Thermo Scientific). The assay plates were incubated for 4-5 hr at 37C to allow cell attachment to the well bottom, followed by the transfer of 23 nL compound or DMSO vehicle by a pintool work station (Kalypsys, San Diego, CA). After the assay plates were incubated overnight at 37C and 5% CO2, fluorescence intensities in the assay plates were measured by an Envision (PerkinElmer, Shelton, CT) plate reader using three labels for measuring blue, green and red fluorescence at […] 460, 535 and 590nm respectively.
For orientation: qHTS replaces the single test concentration by a dilution series.
With `C1CCNCC1`, the compound was classed as inactive. On to `C1CS1`, for which the outcome was inactive. The same measure, in the same setting: the value for `CCC(C)(C)c1ccc(O)c(C(C)(C)CC)c1` was “inactive”; that for `SCc1ccccc1` was “inactive”; that for `CCCCCCCCn1sccc1=O` was “inactive”.

On to `CC(C)(C#N)C(C)(C)C#N`, for which the call was inactive.

For `c1ccc2c(c1)-c1cccc3cccc-2c13`, the compound was classed as inactive. Same read-out and setting: the value for `Cc1cccc(C)c1NC1=NCCCS1` was “inactive”. For `CCCC[N+](CCCC)(CCCC)CCCC`, the result was inactive.

For the compound `CN(C1CCCCC1)C1CCCCC1`, the outcome was inactive. In the case of `CC(C)C1(C)N=C(c2ncccc2C(=O)O)NC1=O` (stereo not given), the compound was called inactive. Consider `CC(Cc1ccccc1)NCc1ccccc1Cl` (stereo not given), for which the outcome was inactive. For the compound `O=C(O)CCCOc1ccc(Cl)cc1Cl`, the compound was classed as inactive. On to `NCCc1cc(O)c(O)cc1O`, for which the compound was called inactive. Still for that read-out and setting: for `OC[P+](CO)(CO)CO` the value was “inactive”; for `CCOP(=S)(OCC)Oc1ccc(S(C)=O)cc1` (stereo not given), “inactive”.

Turning to `CCOC(=O)NC(O)C(Cl)(Cl)Cl` (stereo not given), the compound was called inactive. For the compound `OCC1CO1` (stereo not given), the compound was classed as inactive. In the case of `C[N+]1(CCF)[C@@H]2CC[C@H]1CC(OC(=O)C(O)(c1ccccc1)c1ccccc1)C2` (stereo not given in full), the outcome was inactive. `CCCCC#N`: the outcome was inactive. On to `CC1(C)[C@H](C(=O)O[C@H](C#N)c2cccc(Oc3ccccc3)c2)[C@@H]1C=C(Br)Br`, for which the call was inactive.

With `CCCC[P+](CC)(CCCC)CCCC` (tested in a mixture with another compound), the call was inactive. For `CCCCCCCCCCCCN=C(N)N`, the fluorescence, % of triamterene was -0.0427% [at 3.72 µM]. Take `CN(C)N`: the outcome was inactive. As to `COc1ccc(C(=O)c2c(C)n(CCN3CCOCC3)c3ccccc23)cc1`, the compound was called inactive. As to `Clc1ccc2ccccc2c1`, the outcome was inactive. As to `CCSCc1ccccc1OC(=O)NC`, the outcome was inactive. On the same count and under the same terms, the value for `CC(C)(C)N(NC(=O)c1ccc(Cl)cc1)C(=O)c1ccccc1` was “inactive”; that for `CCN(C(C)=O)c1cccc(-c2ccnc3c(C#N)cnn23)c1` was “inactive”. Take `N#CC(C#N)=Cc1ccc(O)c(O)c1`: the compound was called inactive. On the same count and under the same terms, the value for `NC(=S)c1c(Cl)cccc1Cl` was “inactive”. Consider `CN1CC[C@]23c4c5ccc(O)c4O[C@H]2[C@@H](O)CC[C@H]3[C@H]1C5`, for which the outcome was inactive. Regarding `CC[N+]1(CCOC(=O)C(O)(c2ccccc2)c2ccccc2)CCCCC1`, the result was inactive.

Consider `CCNC(=O)NC(=O)/C(C#N)=N/OC`, for which the outcome was inactive. As to `COc1cc(CC(C)N)c(OC)cc1Br` (stereo not given), the result was inactive.

For the compound `CC(C)OC(=O)Cc1ccccc1`, the result was inactive. Consider `Nc1c(Br)cc(Br)c2c1C(=O)c1ccccc1C2=O`, for which the fluorescence, % of triamterene was -0.127% [at 18.6 µM]. As for `CCC(C)Cl` (stereo not given), the outcome was inactive. As to `C=CCSSCC=C`, the compound was called inactive. Turning to `CCC(C)(C)O`, the compound was called inactive.
